According to publication PMC8384837, “Expanding the binding specificity for RNA recognition by a PUF domain”:

Tests used:
Assay in all cases: yeast three-hybrid, YBZ-1, SC-Leu-His + 0.5 mM 3-AT, 4 days
Details in all cases: tags: N-Gal4 AD-HA kept; label: inside an RPR1-promoter hybrid RNA with tandem MS2 sites; ssRNA
[1] = target: PUM1 PUF domain R5-RSS (Homo sapiens, UniProt Q14671 828-1176, C1007R;R1008S;Q1011S)
Procedure, shortened: (§1)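 Repeat regions from input (SC-Leu) and selection (SC-Leu-His + 0.5 mM 3-AT) plates were PCR-amplified and Illumina-sequenced after four days of growth. The cells were strain YBZ-1 with a LexA–MS2 coat fusion and a HIS3 reporter, co-expressing Pumilio-1 PUF domain libraries and matching RNA elements from a centromeric plasmid. The interaction score is the log change in variant frequency from input to selection, taken in log2 with a pseudocount of 1 for absent variants.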

[2] = target: PUM1 PUF domain R5-RGN (Homo sapiens, UniProt Q14671 828-1176, C1007R;R1008G;Q1011N)
Procedure, shortened: as §1

[3] = target: PUM1 PUF domain R7-MSG (Homo sapiens, UniProt Q14671 828-1176, S1079M;N1080S;E1083G)
Procedure, shortened: as §1

[4] = target: PUM1 PUF domain R4-QPC (Homo sapiens, UniProt Q14671 828-1176, N971Q;H972P;Q975C)
Procedure, shortened: as §1

[5] = target: PUM1 PUF domain R8-KFM (Homo sapiens, UniProt Q14671 828-1176, N1122K;Y1123F;Q1126M)
Procedure, shortened: as §1

[6] = target: PUM1 PUF domain R3-TRV (Homo sapiens, UniProt Q14671 828-1176, C935T;Q939V)
Procedure, shortened: as §1

[7] = target: PUM1 PUF domain R8-RFA (Homo sapiens, UniProt Q14671 828-1176, N1122R;Y1123F;Q1126A)
Procedure, shortened: as §1

[8] = target: T1, PUM1 PUF domain R6-FYK (Homo sapiens, UniProt Q14671 828-1176, N1043F;Q1047K)
T1 sequence: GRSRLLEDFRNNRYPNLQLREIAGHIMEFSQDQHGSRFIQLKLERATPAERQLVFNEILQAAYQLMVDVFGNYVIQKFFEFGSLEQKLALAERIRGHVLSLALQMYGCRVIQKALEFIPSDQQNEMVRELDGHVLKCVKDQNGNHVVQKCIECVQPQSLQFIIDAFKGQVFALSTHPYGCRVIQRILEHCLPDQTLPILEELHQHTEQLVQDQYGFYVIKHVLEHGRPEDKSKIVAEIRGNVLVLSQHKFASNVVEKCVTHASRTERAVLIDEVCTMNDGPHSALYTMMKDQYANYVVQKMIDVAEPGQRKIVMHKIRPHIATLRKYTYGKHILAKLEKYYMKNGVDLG
Procedure, shortened: as §1

[9] = target: PUM1 PUF domain R3-SRW (Homo sapiens, UniProt Q14671 828-1176, C935S;Q939W)
Procedure, shortened: as §1

[10] = target: PUM1 PUF domain R3-QRI (Homo sapiens, UniProt Q14671 828-1176, C935Q;Q939I)
Procedure, shortened: as §1

With “GGCUAGAACUAGUGGAUCCCCCGGCGCCCGGCGGCUCGAGCCCGGGUAAGUGUUAAUAGUCUGCAUGCCGCCGGGCGCCAUGCCUGCAGGUCGACUCUAGAAAACAUG” the binding signal [1] was 2.86 log2 enrichment (interaction score) and the binding signal [2] was 2.27 log2 enrichment (interaction score).

In the case of “GGCUAGAACUAGUGGAUCCCCCGGCGCCCGGCGGCUCGAGCCCGGGUAAGUUUAAAUAGUCUGCAUGCCGCCGGGCGCCAUGCCUGCAGGUCGACUCUAGAAAACAUG”, the binding signal [3] was 3.37 log2 enrichment (interaction score).

With “GGCUAGAACUAGUGGAUCCCCCGGCGCCCGGCGGCUCGAGCCCGGGUAAGUGUAUAUAGUCUGCAUGCCGCCGGGCGCCAUGCCUGCAGGUCGACUCUAGAAAACAUG” the binding signal [4] was 2.52 log2 enrichment (interaction score).

“GGCUAGAACUAGUGGAUCCCCCGGCGCCCGGCGGCUCGAGCCCGGGUAAGUGUCAAUAGUCUGCAUGCCGCCGGGCGCCAUGCCUGCAGGUCGACUCUAGAAAACAUG” was tested, and the binding signal [1] was 2.89 log2 enrichment (interaction score).

In the case of “GGCUAGAACUAGUGGAUCCCCCGGCGCCCGGCGGCUCGAGCCCGGGUAAGUGUAAAUAGUCUGCAUGCCGCCGGGCGCCAUGCCUGCAGGUCGACUCUAGAAAACAUG”, the binding signal [5] was 2.58 log2 enrichment (interaction score), the binding signal [4] was 0.51 log2 enrichment (interaction score) and the binding signal [6] was 2.47 log2 enrichment (interaction score). The binding signal [7] was 5.72 log2 enrichment (interaction score), the binding signal [8] was 5.82 log2 enrichment (interaction score) and the binding signal [2] was 0.69 log2 enrichment (interaction score). For the same sequence, the binding signal [9] was 2.61 log2 enrichment (interaction score).

“GGCUAGAACUAGUGGAUCCCCCGGCGCCCGGCGGCUCGAGCCCGGGUAAGUGUAAUUAGUCUGCAUGCCGCCGGGCGCCAUGCCUGCAGGUCGACUCUAGAAAACAUG” was tested, and the binding signal [6] was 2.79 log2 enrichment (interaction score).

With “GGCUAGAACUAGUGGAUCCCCCGGCGCCCGGCGGCUCGAGCCCGGGUAAGCGUAAAUAGUCUGCAUGCCGCCGGGCGCCAUGCCUGCAGGUCGACUCUAGAAAACAUG” the binding signal [5] was 2.54 log2 enrichment (interaction score) and the binding signal [7] was 5.73 log2 enrichment (interaction score).

For “GGCUAGAACUAGUGGAUCCCCCGGCGCCCGGCGGCUCGAGCCCGGGUAAGUGUAAGUAGUCUGCAUGCCGCCGGGCGCCAUGCCUGCAGGUCGACUCUAGAAAACAUG”, the binding signal [6] was 1.18 log2 enrichment (interaction score) and the binding signal [10] was 3.99 log2 enrichment (interaction score).
